In ChEMBL document CHEMBL2218924, “A broad activity screen in support of a chemogenomic map for kinase signalling research and drug discovery” (Biochem J, 2013) one finds residual activity data, which are given here for 1 molecule.

Experiment [1] concerns the target Tyrosine-protein kinase SYK (Homo sapiens) (UniProt P43405). As to conditions: at 10 µM.
Experiment [2] has as its target T1, Serine/threonine-protein kinase TAO1 (Homo sapiens) (UniProt Q7L7X3).
T1 sequence (whole entry): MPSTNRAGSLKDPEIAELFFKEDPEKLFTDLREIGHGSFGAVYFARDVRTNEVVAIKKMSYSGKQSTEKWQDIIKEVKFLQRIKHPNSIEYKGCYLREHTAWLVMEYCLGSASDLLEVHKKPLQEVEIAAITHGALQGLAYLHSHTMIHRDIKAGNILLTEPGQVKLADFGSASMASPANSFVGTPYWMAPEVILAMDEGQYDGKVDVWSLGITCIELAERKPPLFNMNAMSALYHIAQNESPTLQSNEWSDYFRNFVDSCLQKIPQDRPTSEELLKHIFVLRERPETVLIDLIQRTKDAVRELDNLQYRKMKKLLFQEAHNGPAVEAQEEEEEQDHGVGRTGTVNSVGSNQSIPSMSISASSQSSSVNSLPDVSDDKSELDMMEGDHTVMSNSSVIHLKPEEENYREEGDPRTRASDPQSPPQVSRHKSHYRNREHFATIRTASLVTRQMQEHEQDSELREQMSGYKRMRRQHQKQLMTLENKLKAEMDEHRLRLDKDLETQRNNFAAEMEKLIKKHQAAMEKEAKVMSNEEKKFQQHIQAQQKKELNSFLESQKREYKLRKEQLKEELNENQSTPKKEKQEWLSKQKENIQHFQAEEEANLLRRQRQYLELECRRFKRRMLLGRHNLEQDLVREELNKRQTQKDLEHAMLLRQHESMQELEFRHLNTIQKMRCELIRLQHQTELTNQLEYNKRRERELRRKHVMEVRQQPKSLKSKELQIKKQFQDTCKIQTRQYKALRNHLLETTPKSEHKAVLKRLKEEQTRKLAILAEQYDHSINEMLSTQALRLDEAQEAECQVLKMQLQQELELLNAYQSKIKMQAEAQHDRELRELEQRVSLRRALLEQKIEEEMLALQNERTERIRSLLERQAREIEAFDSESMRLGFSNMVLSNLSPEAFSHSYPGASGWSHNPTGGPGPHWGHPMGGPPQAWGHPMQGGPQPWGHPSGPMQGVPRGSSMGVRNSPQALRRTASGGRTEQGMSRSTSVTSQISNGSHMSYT
As to conditions: at 1 µM.

The target in experiment [3] is T1, Serine/threonine-protein kinase TAO1 (Homo sapiens). To be noted: at 10 µM.
The target in experiment [4] is T2, Serine/threonine-protein kinase TAO2 (Homo sapiens) (UniProt Q9UL54).
T2 sequence (whole entry): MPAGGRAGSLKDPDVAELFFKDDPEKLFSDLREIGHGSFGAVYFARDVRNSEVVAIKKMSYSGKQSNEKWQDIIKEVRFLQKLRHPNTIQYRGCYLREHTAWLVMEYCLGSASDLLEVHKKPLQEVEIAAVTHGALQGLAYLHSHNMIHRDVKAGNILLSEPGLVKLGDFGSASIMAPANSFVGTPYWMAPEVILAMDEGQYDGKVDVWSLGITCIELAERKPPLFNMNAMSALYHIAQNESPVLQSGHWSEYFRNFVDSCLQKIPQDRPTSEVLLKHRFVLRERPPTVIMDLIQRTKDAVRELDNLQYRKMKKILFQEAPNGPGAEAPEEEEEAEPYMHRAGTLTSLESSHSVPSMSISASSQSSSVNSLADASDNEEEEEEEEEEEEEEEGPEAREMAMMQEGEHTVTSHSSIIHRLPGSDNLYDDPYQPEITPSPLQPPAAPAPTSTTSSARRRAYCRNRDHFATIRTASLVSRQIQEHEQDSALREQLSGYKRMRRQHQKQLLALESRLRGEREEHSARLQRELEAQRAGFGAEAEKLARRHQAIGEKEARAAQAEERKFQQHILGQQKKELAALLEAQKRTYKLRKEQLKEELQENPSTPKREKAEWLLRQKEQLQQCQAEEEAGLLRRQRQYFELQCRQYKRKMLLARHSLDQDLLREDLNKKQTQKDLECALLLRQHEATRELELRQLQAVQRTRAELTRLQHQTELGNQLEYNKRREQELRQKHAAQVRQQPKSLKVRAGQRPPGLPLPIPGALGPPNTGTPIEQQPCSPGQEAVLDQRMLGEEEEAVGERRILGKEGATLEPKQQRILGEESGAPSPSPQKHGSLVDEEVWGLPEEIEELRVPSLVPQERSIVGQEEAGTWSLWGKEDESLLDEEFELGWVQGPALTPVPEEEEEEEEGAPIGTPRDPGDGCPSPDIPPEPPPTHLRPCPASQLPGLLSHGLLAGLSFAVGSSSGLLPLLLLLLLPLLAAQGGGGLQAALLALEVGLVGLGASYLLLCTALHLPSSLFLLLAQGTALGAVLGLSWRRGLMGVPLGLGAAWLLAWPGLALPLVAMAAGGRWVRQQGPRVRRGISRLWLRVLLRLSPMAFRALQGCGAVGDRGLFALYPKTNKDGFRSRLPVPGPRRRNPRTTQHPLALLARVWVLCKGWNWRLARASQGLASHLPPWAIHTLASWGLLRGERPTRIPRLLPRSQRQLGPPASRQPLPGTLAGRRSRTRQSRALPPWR
As to conditions: at 1 µM.

The target in experiment [5] is T2, Serine/threonine-protein kinase TAO2 (Homo sapiens). As to conditions: at 10 µM.
The target of experiment [6] is T3, Serine/threonine-protein kinase TAO3 (Homo sapiens) (UniProt Q9H2K8).
T3 sequence (whole entry): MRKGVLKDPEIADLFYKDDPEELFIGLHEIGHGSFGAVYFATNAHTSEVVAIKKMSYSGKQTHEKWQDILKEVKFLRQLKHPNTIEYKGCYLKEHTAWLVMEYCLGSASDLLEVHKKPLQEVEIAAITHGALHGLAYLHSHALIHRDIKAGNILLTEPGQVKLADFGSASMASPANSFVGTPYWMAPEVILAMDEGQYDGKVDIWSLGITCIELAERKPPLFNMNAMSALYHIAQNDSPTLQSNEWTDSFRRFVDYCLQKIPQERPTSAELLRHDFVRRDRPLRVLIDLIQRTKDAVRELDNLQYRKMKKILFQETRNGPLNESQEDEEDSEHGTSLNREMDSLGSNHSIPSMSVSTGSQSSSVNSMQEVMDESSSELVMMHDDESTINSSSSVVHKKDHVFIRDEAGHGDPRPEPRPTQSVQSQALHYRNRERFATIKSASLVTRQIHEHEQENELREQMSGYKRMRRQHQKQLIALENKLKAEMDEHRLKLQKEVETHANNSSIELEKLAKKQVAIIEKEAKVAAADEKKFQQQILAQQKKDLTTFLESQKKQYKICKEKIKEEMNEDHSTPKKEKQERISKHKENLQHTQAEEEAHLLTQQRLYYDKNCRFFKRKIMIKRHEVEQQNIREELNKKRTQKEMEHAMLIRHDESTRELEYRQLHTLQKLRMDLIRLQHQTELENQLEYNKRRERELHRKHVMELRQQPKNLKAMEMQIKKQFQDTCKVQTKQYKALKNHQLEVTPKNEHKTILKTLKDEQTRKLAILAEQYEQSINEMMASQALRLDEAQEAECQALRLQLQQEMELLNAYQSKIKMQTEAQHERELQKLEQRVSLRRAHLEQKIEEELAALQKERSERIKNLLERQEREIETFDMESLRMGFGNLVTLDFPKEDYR
To be noted: at 1 µM.

For experiment [7], the target named is T3, Serine/threonine-protein kinase TAO3 (Homo sapiens). As to conditions: at 10 µM.
The target of experiment [8] is T4, Serine/threonine-protein kinase TBK1 (Homo sapiens) (UniProt Q9UHD2).
T4 sequence (whole entry): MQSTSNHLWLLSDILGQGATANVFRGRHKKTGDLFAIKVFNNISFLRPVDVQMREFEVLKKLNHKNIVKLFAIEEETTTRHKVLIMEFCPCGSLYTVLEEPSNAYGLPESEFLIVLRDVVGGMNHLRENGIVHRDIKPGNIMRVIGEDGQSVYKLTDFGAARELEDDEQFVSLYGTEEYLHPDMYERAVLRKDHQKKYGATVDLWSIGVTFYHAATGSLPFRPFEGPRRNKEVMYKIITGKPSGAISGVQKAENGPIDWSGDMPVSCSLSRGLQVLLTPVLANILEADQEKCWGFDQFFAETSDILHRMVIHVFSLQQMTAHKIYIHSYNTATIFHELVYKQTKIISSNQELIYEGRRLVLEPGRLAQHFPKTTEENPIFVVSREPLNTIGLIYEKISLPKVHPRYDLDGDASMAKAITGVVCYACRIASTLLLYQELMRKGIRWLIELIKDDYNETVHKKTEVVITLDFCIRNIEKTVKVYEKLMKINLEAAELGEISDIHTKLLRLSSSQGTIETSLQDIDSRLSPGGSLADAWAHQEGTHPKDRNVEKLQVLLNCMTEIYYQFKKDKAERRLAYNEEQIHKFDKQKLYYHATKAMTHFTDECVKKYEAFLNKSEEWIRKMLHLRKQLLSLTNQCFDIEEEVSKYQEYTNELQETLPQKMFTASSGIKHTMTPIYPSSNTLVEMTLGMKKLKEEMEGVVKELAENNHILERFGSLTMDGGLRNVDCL
As to conditions: at 1 µM.

Experiment [9] addresses T4, Serine/threonine-protein kinase TBK1 (Homo sapiens). To be noted: at 10 µM.
The target in experiment [10] is T5, TGF-beta receptor type-1 (Homo sapiens) (UniProt P36897).
T5 sequence (whole entry): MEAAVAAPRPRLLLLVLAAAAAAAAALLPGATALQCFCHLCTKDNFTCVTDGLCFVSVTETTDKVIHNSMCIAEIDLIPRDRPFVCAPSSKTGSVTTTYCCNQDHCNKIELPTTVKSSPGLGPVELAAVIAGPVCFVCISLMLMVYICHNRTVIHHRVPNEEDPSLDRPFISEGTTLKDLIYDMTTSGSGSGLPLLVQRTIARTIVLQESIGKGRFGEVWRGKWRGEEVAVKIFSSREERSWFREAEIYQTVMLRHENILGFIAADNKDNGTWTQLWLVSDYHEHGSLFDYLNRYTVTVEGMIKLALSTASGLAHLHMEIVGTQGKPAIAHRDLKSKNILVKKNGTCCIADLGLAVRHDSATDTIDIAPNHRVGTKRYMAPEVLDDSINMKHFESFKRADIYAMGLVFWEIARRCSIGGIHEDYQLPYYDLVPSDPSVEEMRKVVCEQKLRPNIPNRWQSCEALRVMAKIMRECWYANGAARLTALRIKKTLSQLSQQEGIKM
To be noted: at 1 µM.

Experiment [11] has as its target T5, TGF-beta receptor type-1 (Homo sapiens). To be noted: at 10 µM.
Experiment [12] deals with T6, Inhibitor of nuclear factor kappa-B kinase subunit alpha (Homo sapiens) (UniProt O15111).
T6 sequence (whole entry): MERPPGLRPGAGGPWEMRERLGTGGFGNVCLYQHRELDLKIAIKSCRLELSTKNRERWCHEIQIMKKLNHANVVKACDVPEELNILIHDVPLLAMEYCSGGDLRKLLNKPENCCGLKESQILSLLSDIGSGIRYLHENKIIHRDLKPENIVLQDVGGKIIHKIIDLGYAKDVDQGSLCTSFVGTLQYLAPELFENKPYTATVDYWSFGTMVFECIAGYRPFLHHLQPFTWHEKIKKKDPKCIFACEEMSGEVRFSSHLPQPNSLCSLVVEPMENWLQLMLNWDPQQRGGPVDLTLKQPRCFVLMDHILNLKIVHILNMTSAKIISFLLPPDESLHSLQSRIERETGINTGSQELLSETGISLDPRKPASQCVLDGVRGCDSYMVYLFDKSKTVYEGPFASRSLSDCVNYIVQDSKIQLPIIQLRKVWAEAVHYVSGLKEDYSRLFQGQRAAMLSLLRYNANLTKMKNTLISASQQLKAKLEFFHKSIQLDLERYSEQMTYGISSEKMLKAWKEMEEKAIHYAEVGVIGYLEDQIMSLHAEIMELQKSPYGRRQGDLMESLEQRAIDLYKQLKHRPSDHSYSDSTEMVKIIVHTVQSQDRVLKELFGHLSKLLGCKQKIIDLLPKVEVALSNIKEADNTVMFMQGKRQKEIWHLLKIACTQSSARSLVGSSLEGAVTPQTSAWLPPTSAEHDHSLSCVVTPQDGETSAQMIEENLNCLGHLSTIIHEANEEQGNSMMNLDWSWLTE
To be noted: at 1 µM.

For experiment [13], the target named is T6, Inhibitor of nuclear factor kappa-B kinase subunit alpha (Homo sapiens). As to conditions: at 10 µM.
The target in experiment [14] is T7, Inhibitor of nuclear factor kappa-B kinase subunit beta (Homo sapiens) (UniProt O14920).
T7 sequence (whole entry): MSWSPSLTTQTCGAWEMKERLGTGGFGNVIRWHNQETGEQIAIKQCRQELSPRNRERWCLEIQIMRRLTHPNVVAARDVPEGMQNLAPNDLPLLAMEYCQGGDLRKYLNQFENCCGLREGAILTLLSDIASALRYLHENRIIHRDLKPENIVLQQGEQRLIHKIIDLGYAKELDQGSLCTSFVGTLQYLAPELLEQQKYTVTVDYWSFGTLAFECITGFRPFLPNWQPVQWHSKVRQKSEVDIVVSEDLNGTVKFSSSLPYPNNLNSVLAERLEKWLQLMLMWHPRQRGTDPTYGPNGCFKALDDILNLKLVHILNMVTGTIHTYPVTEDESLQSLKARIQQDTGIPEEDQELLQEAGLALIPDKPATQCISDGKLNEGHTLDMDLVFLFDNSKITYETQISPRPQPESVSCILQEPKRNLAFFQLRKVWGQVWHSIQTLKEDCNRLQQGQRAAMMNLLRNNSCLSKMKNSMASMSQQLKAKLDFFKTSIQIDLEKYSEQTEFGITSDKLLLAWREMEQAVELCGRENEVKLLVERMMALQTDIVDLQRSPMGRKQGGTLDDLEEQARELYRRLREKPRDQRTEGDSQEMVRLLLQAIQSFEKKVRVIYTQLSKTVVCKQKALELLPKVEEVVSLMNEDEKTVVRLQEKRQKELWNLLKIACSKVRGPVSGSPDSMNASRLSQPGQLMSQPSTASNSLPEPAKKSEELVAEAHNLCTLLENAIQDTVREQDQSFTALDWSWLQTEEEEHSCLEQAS
To be noted: at 1 µM.

Experiment [15] addresses T7, Inhibitor of nuclear factor kappa-B kinase subunit beta (Homo sapiens). As to conditions: at 10 µM.

Turning to `Cn1c2ccccc2c2c3c(c4c5ccccc5n(CCC#N)c4c21)CNC3=O`, the residual activity (commonly the signal under treatment as a percentage of the control signal) stood at 5% in [1]; 7% in experiment [2]; 10% in experiment [3]; 10% in experiment [4]; 9% in [5]; 19% in [6]. The residual activity in experiment [7] worked out at 16%; in experiment [8] it was 11%; in experiment [9], 9%; in experiment [10], 69%; in experiment [11], 63%; in [12], 48%. The figures for the residual activity in [13], in [14] and in [15] were 19%, 72% and 63%, respectively.
